# Screening data from PubChem.
# Shown are actives, neighbours in structure and some others; about 7.2% of the full set was active somewhere.
# MARV entry inh: qHTS for inhibitors of binding or entry into cells for Marburg Virus | Marburg virus pseudotyped entry inhibition, cell reporter | 300,000 tested, 1.8% active | Potency, µM (titrated, usually from 37.8 µM), inactives show at the highest dose activity change, negative = inhibition, usual class: inhibitors; calls by dose curve; tested in HEK293 cells
# RE007 growth inh: qHTS Assay for Inhibitors of the HIV-1 protein Vpr. Potency, µM (doses to about 92.2 µM), for inactives: top-dose activity change, negative = less growth, hits mostly inhibitors. S. pombe RE007 Vpr strain, BacTiter-Glo ATP luminescence, 24 h. 360,000 tested, 0.21% active; active = well fitted falling curve with a large enough effect; inconclusive = small, poorly fitted or top-dose-only effect; inactive = no such curve, though single readings can be large or run the other way; also: nearly all actives have a fitted effect of over 50% in size
#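 Fission yeast RE007 carrying one integrated HIV-1 vpr copy, seeded at OD 0.01 in PMG+AL medium with 23 nL pinned compound. Grown 24 h at 30 degrees; viability read by BacTiter-Glo luminescence after 5 min.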
# Lassa entry inh: qHTS for Inhibitors of binding or entry into cells for Lassa Virus | AID 540256, 2011 | 300,000 tested, 1.2% active | Lassa virus pseudotype entry inhibition, cell reporter | Potency, µM (top dose mostly 37.9 µM), without a hit: at the top dose activity change, negative = inhibition, usual class: inhibitors; calls by dose curve; tested in HEK293 cells; also: nearly all actives have a fitted effect of over 50% in size
# Sm TGR block: qHTS Assay for the Inhibitors of Schistosoma Mansoni Peroxiredoxins. Schistosoma mansoni thioredoxin glutathione reductase (TGR), Q962Y6. purified TGR, DTNB reduction, TNB absorbance 405 nm. Potency, µM (series often up to 114 µM), inactives show at the highest dose activity change, negative = inhibition, most hits filed as inhibitors. 360,000 tested, 3% active. AID 485364, 2010; also: nearly all actives have a fitted effect of over 60% in size
#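 First, TGR (20 nM dispensed) and NADPH were mixed with compound. Second, a 15 min room-temperature incubation followed. Third, further NADPH and then DTNB were added to start the reaction. Finally, TNB absorbance was monitored kinetically.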
# FMDV antiviral: High Throughput Screening for Foot and Mouth Disease Virus Antivirals. Potency, µM (top dose mostly 57.9 µM), inactives show at the highest dose activity change, negative = inhibition, hits mostly inhibitors. AID 1159524, 2015. FMDV antiviral cell-based qHTS. 410,000 tested, 1.2% active; calls by dose curve; tested in HEK293T cells; also: read-out not given here; nearly all actives have a fitted effect of over 45% in size
# HCV inhibitor: qHTS Assay for Inhibitors of Hepatitis C Virus (HCV); AID 651820, 2012; Huh7.5.1 HCVcc-Cre infection, luciferase reporter, 44 h; Potency, µM (series often up to 41.8 µM), inactives show at the highest dose activity change, negative = inhibition, actives largely listed as inhibitors; 340,000 tested, 3.4% active
#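 Cells (1,000/well) were plated 4 h before compound, then infected with HCVcc-Cre virus (~0.5 moi). After 44 h further culture, infection was read as luciferase luminescence following a 15 min substrate incubation at room temperature.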
# An asterisk follows results filed as active; ? = inconclusive; · = no result shown; [ ] = remark or other dose. Unless noted, calls follow the shape of the dose curve; as a rule, active = well fitted curve in the direction sought with a large enough effect; inconclusive = small, poorly fitted or top-dose-only effect, or another doubt; inactive = no such curve, though single readings can be large; an effect the other way counts as inactive or inconclusive. % is scaled to controls: 0 for no effect and ±100 for the full control effect; potency is read from the fitted curve at half-maximal effect.
SMILES,MARV entry inh,RE007 growth inh,Lassa entry inh,Sm TGR block,FMDV antiviral,HCV inhibitor
CCCN1C/C(=C/c2ccc3c(c2)OCO3)C(=O)/C(=C/c2ccc3c(c2)OCO3)C1,?,4%,?,?,18µM*,?
CC(=O)Nc1ccc(-c2csc(NC(=O)Cc3ccccc3F)n2)cc1,-41%,-11%,?,-7%,35%,?
CCN1C[C@@H]2[C@@H]3C(=O)N(Cc4ccccc4)C(=O)[C@@H]3[C@](C)(C(=O)OC)N2C1=NC1CCCCC1,·,-3%,·,·,-1%,?
Cc1cc(C(=O)c2ccccc2)c(NC(=O)CCl)s1,1µM*,-4%,-16%,7.9µM*,?,?
OC(CNCc1ccccc1)Cn1ccc2ccccc21 (configuration not stated),?,-10%,?,0%,0%,11µM*
CCCN1CCN(C(=O)c2cnn(-c3ncc4c(n3)-c3ccccc3CCC4)c2COC)CC1,·,·,·,·,-12%,·
O=C(N/N=C/c1cc(Br)c(O)c(Br)c1O)c1ccc2c(c1)OCCO2,-28%[46.1 µM],-4%,?,?,31%,?
CC1(C)CC(=O)C(N=Nc2cc(S(=O)(=O)N3CCOCC3)ccc2Cl)=C(O)C1,·,17%,·,10µM*,1%,18%
Clc1cccc(N2CCN(c3nnnn3-c3ccccc3)CC2)c1,·,7%,·,0%,?,-22%
Cc1ccc(NC(=O)c2cccc(N3CCCS3(=O)=O)c2)cc1C,·,·,16%[46.1 µM],1%,36%,·
Cc1ccccc1Nc1nc(-c2cccnc2)nc2ccccc12,·,-10%,·,-8%,?,?
COC(=O)C1=C(c2ccc(C(C)=O)cc2)C[C@@H]2CC[C@H]1N2C(=O)NC(C)C,·,-1%,·,35µM*,-12%,-16%
COc1ccccc1C(CNC(=O)C(CCSC)NC(=O)c1ccccc1Cl)N1CCCC1 (configuration not stated),2.8µM*,-14%,6%,·,-6%,13%
COc1ccc(CNC(=O)c2c(N)n(CCCN3CCOCC3)c3nc4ccccc4nc23)cc1,16µM*,27%,23µM*,-16%,?,?
O=C(NCCc1ccccc1)c1ccc2c(c1)OCCCO2,?,-2%,?,-17%,1.1µM*,10%
c1ccc2c(c1)OCC(c1csc3ncnc(N4CCCCC4)c13)O2 (configuration not stated),?,0%,-18%,8%,32µM*,5%
Cc1ccc(Cn2c(C(=O)O)c(CNC3CCCCC3)c3ccc(C)cc32)cc1,·,·,-1%[46.1 µM],0%,51%,·
CCN(CC)CCCN(c1ccccc1)C1Cc2ccccc2C1,6.5µM*,·,?,·,·,·
COC(=O)C1=C(c2ccc(Cl)c(C(F)(F)F)c2)C[C@@H]2CC[C@H]1N2C(=O)N1CCCC1,·,6%,·,-7%,?,32µM*
COc1cccc(N2CCN(c3c4c(nc5nncn35)CCC4)CC2)c1,?,·,-21%[46.1 µM],?,?,·
Cc1cccc(Nc2nc3c(s2)CCCC3)c1,?,25µM*,?,-10%,-24%,-8%
COC(=O)C1=C(C(=O)OC)[C@@H]2N(C)c3ccccc3[C@@]23CCC(=O)N(Cc2cc(OC)c(OC)c(OC)c2)C3=N1,-12%[14.2 µM],·,·,·,·,·
Cc1ccc(C)c(NS(=O)(=O)c2cc(C(=O)Nc3ccccc3-c3ccccc3)ccc2C)c1,?,-10%,?,-7%,9%,?
CC(=O)Nc1ccc(/C=C/c2nc3ccccc3o2)cc1,·,1%,·,-25%,2%,?
CCn1cc(C(=O)NC[C@H]2CCCO2)c(=O)c2cc(F)c(N3CCN(C)CC3)cc21,-21%,·,·,·,·,·
SMILES,MARV entry inh,RE007 growth inh,Lassa entry inh,Sm TGR block,FMDV antiviral,HCV inhibitor
CCN(CC)c1nc(C#N)cc(-c2ccc(OC)cc2)n1,?,-11%,?,8%,?,7.1µM*
O=C(CC1C(=O)NCCN1Cc1cccc(Oc2ccccc2)c1)NCCc1ccccn1 (configuration not stated),?,0%,6.3µM*,?,-17%,-22%
CC(=O)c1ccc(NC(=O)C2CCCN(S(=O)(=O)c3ccc4c(c3)CCCN4C(C)=O)C2)cc1 (configuration not stated),·,·,10%[46.1 µM],1%,?,·
c1cncc(-c2nc(NCC3COc4ccccc4O3)c3ccccc3n2)c1 (configuration not stated),?,-1%,-30%,-14%,22µM*,11µM*
COc1ccccc1OCc1ccc(C(=O)Nc2ccccc2)cc1,·,15%,·,-9%,27%,?
COc1ccc(-c2nc(CCl)cs2)cc1OC,23%[46.1 µM],-17%,-6%,?,-19%,11µM*
O=C(CN1C(=O)CCc2cc(Br)ccc21)Nc1ccc(OC(F)(F)F)cc1,·,·,-6%[46.1 µM],5%,-12%,·
COc1cccc(N2CCN(Cc3cc(=O)oc4cc(C)ccc34)CC2)c1,3%[46.1 µM],·,-15%[46.1 µM],7%,-26%,·
CCOc1ccc(N/C=C/C(=O)c2ccccc2)c([N+](=O)[O-])c1,?,73%,1.1µM*,1%,-85%,-28%
CCN1CCCC1CNC(=O)c1cnn(-c2nccc(-c3ccco3)n2)c1C1CC1 (configuration not stated),·,·,·,·,-6%,·
O=C(NCc1cccnc1)c1ccccc1NS(=O)(=O)c1ccc(F)cc1F,·,-12%,·,40µM*,-13%,-3%
Cc1cccc(Nc2nc(N)nc(CCl)n2)c1C,?,-15%,?,-5%,1%,-75%
CCOC(=O)/C(=C\c1ccccc1)C(=O)CCN1CCOCC1,12%,-13%,-4%[46.1 µM],·,18µM*,10µM*
CCN(CC)CCNCC(=O)Nc1ccc(Cl)cc1C(=O)c1ccccc1,-21%,-1%,2%,8%,-7%,-29%
Brc1cnc(N2CCCCC2)nc1N1CCOCC1,?,-19%,-8%,-4%,-17%,13%
CCOc1ccc2nc(SCC#N)c(C#N)cc2c1,?,-10%,-8%,-2%,0%,-15%
COc1ccc(CC(=O)NCc2nc3cccnc3n2Cc2ccccc2)cc1,·,·,2%[46.1 µM],0%,-9%,·
COc1ccc(OCC2c3cc(OC)c(OC)cc3CCN2C(=O)c2c(F)cccc2F)cc1 (configuration not stated),·,·,?,1%,-3%,·
Cc1cc2nc(-c3ccc(OCc4ccccc4Cl)cc3)cc(C(F)(F)F)n2n1,-19%[46.1 µM],·,21%[46.1 µM],-23%,-1%,·
